# Results published in PMC5540273 (PLoS ONE, 2017).
# Tested on: MKNK2
# Settings: concentration: 1 μM,replicates: in singlicate; n = 1
# 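Also: KINOMEscan kinase panel screen.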
row,SMILES,%Inh [%]
1,Cl.Oc1cc(-c2nc(-c3ccccc3)[nH]c2-c2ccncc2)ccc1Cl [SB-386023],12
2,Cc1cc(C(=O)Nc2ccc(Oc3ccc4nc(NC(=O)C5CC5)cn4n3)cc2)nn1-c1ccccc1,0
3,O=C(NCCNc1ccnc(NCc2ccc(F)cc2)n1)c1cc2ccccc2s1 [GSK1379944],12
4,C[C@@H](Oc1cc(-c2cnn(C3CCNCC3)c2)cnc1N)c1c(Cl)ccc(F)c1Cl,32
5,CNC(=O)c1ccccc1Sc1ccc2c(/C=C/c3ccccn3)n[nH]c2c1,0
6,C=CC(=O)Nc1cc2c(Nc3ccc(F)c(Cl)c3)ncnc2cc1OCCCN1CCOCC1 [GW781483],76
7,CC(C)Nc1cc(-c2ccc3c(N)n[nH]c3c2)nc(N)n1 [GSK2221681],66
8,Nc1nc(Nc2ccccc2)cc(-c2ccc3c(N)n[nH]c3c2)n1 [GSK2225749],56
9,CN(C)CC(O)COc1ccc(Nc2nccc(-c3cnn4nc(N5CCOCC5)ccc34)n2)cc1 (stereo not drawn) [GW767488],83
10,Cc1cc2cn[nH]c2cc1-c1cccc2c(N)c(C(N)=O)nnc12,23
11,O=C(NCCCN1CCOC1=O)c1cnc(NCc2cc(Cl)ccc2Cl)nc1NC1CCCC1,0
12,CCn1c(-c2nonc2N)nc2c(C#CC(C)(C)O)nc(OCCN)cc21.Cl.Cl [GSK902056],0
13,Cc1n[nH]c2ccc(-c3cc(OC[C@@H](N)Cc4ccccc4)cnc3-c3ccoc3)cc12.O=C(O)C(F)(F)F.O=C(O)C(F)(F)F [GSK507358],0
14,CN(C)CCOc1ccc(-c2cc(-c3c[nH]nc3-c3ccccn3)ccn2)cc1 [GW835314],13
15,Cl.Cl.NC[C@H](CC1CCCCC1)NC(=O)c1cc(Br)c(-c2ccnc3[nH]ccc23)s1 [GSK1581427],88
16,CC(C)N1C(=O)Cc2cc(Nc3ncc(C(F)(F)F)c(NCc4cccc(S(C)(=O)=O)c4)n3)ccc21,45
17,NC(=O)c1cc(-c2ccccc2)cc2c(C3CCNCC3)c[nH]c12 [GSK301362],13
18,Cc1ccc2c(-c3ccncc3)c(-c3ccc(F)cc3)nn2c1.Cl [GW461484],37
19,COc1ccc(C[C@@H](CN)NC(=O)c2cc(Br)c(-c3ccnc4[nH]ccc34)s2)cc1.Cl.Cl [GSK1389063],97
20,Cl.Cl.Nc1nc(-c2ccc3c(N)n[nH]c3c2)cc(N2CCCC(NC(=O)c3ccccc3)C2)n1 (stereo not drawn) [GSK2286775],27
21,CCN(CC)CCOc1ccc(Nc2ncc3cc(-c4c(Cl)cccc4Cl)c(=O)n(C)c3n2)cc1 [SB-601273],26
22,CCN(CC)CCCCNc1ncc2cc(-c3c(Cl)cccc3Cl)c(NC(=O)NC(C)(C)C)nc2n1,0
23,Cc1ccc(-n2nc(C(C)(C)C)cc2NC(=O)Nc2ccc(OCCN3CCOCC3)c3ccccc23)cc1 [GW839464],0
24,C[C@@H]1CCN(C(=O)CC#N)C[C@@H]1N(C)c1ncnc2[nH]ccc12,0
25,C[C@H]1Oc2cc(cnc2N)-c2c(nn(C)c2C#N)CN(C)C(=O)c2ccc(F)cc21,0
26,Cc1occc1-c1nc(N)c(OC[C@@H](N)Cc2c[nH]c3ccccc23)cc1-c1cc2c(C)n[nH]c2cn1 [GSK1660450],7
27,Cl.Cl.NC[C@H](Cc1ccc(C(F)(F)F)cc1)NC(=O)c1cc(Br)c(-c2ccnc3[nH]ccc23)s1 [GSK1487252],19
